Measured values: PubChem BioAssay AID1159580 (chemical genetic matrix, 2015)
Where “and” joins values, the source holds several entries; their conditions need not be identical. Equal values may be shown once. In all, about 5,500 compounds went through this assay and about 2,000 (36%) were called active. Inconclusive results (about 18%) are left out. No stated cut-off is given here; in the data, active means normalized growth mostly below about 0.91 (no sharp cut-off); inconclusive means no clear call, values can overlap the other calls; inactive means mostly above about 0.92. The list shows a part of the results.

Test: chemical genetic growth profiling, strain panel (AID 1159580);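 further: tested at 20 µM; growth read once vehicle control cultures reached saturation at 30 °C; 1 = growth at the plate median or of vehicle wells; lower values mean less growth of the strain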
Details: S. cerevisiae deletion strains, growth OD

Measured: normalized growth

CC(=O)Oc1ccc2c(c1)CCC1C2CC[C@@]2(C)C1CC[C@@H]2OC(C)=O (some centres undefined)
active: locus YDR137W, strain rgp1, active compounds read low 0.841 | locus YDR392W, strain spt3, active compounds read low 0.674
inactive: locus YAL021C, strain ccr4, active compounds read low 1.01 | locus YAL026C, strain drs2, active compounds read low 0.984 | locus YAL030W, strain snc1, active compounds read low 0.984 | locus YBL061C, strain skt5, active compounds read low 0.977 | locus YBR009C, strain hhf1, active compounds read low 0.969 | locus YBR021W, strain FUR4, active compounds read low 0.955 | locus YBR023C, strain chs3, active compounds read low 0.957 | locus YBR171W, strain sec66, active compounds read low 0.921 | locus YBR229C, strain ROT2, active compounds read low 0.94 | locus YBR231C, strain swc5, active compounds read low 1.02 | locus YBR279W, strain paf1, active compounds read low 1.02 | locus YCL011C, strain gbp2, active compounds read low 0.991 | locus YCL016C, strain dcc1, active compounds read low 0.991 | locus YCL029C, strain bik1, active compounds read low 0.972 | locus YCL069W, strain vba3, active compounds read low 0.989 | locus YCR088W, strain abp1, active compounds read low 0.978 | locus YDL005C, strain med2, active compounds read low 1 | locus YDL035C, strain GPR1, active compounds read low 0.971 | locus YDL040C, strain nat1, active compounds read low 0.994 | locus YDL074C, strain BRE1, active compounds read low 0.872 | locus YDL101C, strain DUN1, active compounds read low 0.969 | locus YDL134C, strain PPH21, active compounds read low 0.985 | locus YDL185W, strain tfp1, active compounds read low 0.983 | locus YDL192W, strain arf1, active compounds read low 0.984 | locus YDR001C, strain nth1, active compounds read low 0.983 | locus YDR069C, strain doa4, active compounds read low 0.983 | locus YDR101C, strain arx1, active compounds read low 0.967 | locus YDR159W, strain sac3, active compounds read low 0.924 | locus YDR162C, strain NBP2, active compounds read low 0.969 | locus YDR195W, strain ref2 1.08 | locus YDR297W, strain sur2, active compounds read low 0.988 | locus YDR318W, strain mcm21, active compounds read low 0.971 | locus YDR334W, strain swr1, active compounds read low 0.994 | locus YDR335W, strain msn5, active compounds read low 1.03 | locus YDR388W, active compounds read low 0.979 | locus YDR502C, strain sam2, active compounds read low 0.969 | locus YEL003W, strain gim4, active compounds read low 0.973 | locus YEL037C, strain rad23, active compounds read low 0.992 | locus YEL061C, strain CIN8 (second series), active compounds read low 0.992 | locus YEL061C, strain CIN8, active compounds read low 0.964 | locus YER015W, strain faa2, active compounds read low 1 | locus YER016W, strain bim1, active compounds read low 1 | locus YER110C, active compounds read low 0.984 | locus YER111C, strain swi4, active compounds read low 0.986 | locus YER155C, strain BEM2 (second series), active compounds read low 0.951 | locus YER155C, strain BEM2, active compounds read low 0.973 | locus YER167W, strain BCK2, active compounds read low 0.971 | locus YFR010W, strain ubp6, active compounds read low 1 | locus YGL078C, strain dbp3, active compounds read low 0.98 | locus YGL086W, strain mad1, active compounds read low 0.958 | locus YGL167C, strain pmr1, active compounds read low 0.973 | locus YGL173C, strain kem1, active compounds read low 0.987 | locus YGL227W, strain vid30, active compounds read low 0.989 | locus YGL240W, strain doc1, active compounds read low 0.993 | locus YGL248W, strain PDE1, active compounds read low 0.94 | locus YGL253W, strain hxk2, active compounds read low 1.01 | locus YGR078C, strain PAC10, active compounds read low 0.943 | locus YGR135W, strain pre9, active compounds read low 0.986 | locus YGR229C, strain SMI1, active compounds read low 0.954 | locus YGR252W, strain gcn5, active compounds read low 0.947 | locus YHR013C, strain ard1, active compounds read low 1.02 | locus YHR027C, strain rpn1, active compounds read low 0.995 | locus YHR030C, strain SLT2, active compounds read low 0.988 and 0.952 | locus YHR079C, strain IRE1 (second series), active compounds read low 0.977 | locus YHR079C, strain IRE1, active compounds read low 0.937 | locus YHR094C, strain hxt1, active compounds read low 0.978 | locus YHR129C, strain ARP1, active compounds read low 0.982 | locus YHR142W, strain chs7, active compounds read low 0.953 | locus YHR200W, strain rpn10, active compounds read low 0.963 | locus YIL066C, strain RNR3, active compounds read low 0.948 | locus YIL073C, strain SPO22, active compounds read low 0.97 | locus YIL125W, strain kgd1, active compounds read low 0.966 | locus YIR030C, strain dcg1, active compounds read low 0.981 | locus YJL092W, strain hpr5, active compounds read low 0.975 | locus YJL095W, strain BCK1 (second series), active compounds read low 0.973 | locus YJL095W, strain BCK1, active compounds read low 0.926 and 0.951 | locus YJL115W, strain asf1, active compounds read low 0.997 | locus YJL129C, strain trk1, active compounds read low 0.886 | locus YJL134W, strain LCB3, active compounds read low 0.978 | locus YJL154C, strain vps35, active compounds read low 0.995 | locus YJL164C, strain tpk1, active compounds read low 0.958 | locus YJL166W, strain qcr8, active compounds read low 0.988 | locus YJL168C, strain set2, active compounds read low 0.963 | locus YJL187C, strain SWE1 (second series), active compounds read low 0.956 | locus YJL187C, strain SWE1, active compounds read low 0.979 | locus YJR043C, strain POL32, active compounds read low 0.976 | locus YJR066W, strain TOR1, active compounds read low 0.956
